Screening data deposited in PubChem by National Center for Advancing Translational Sciences (NCATS).
BAZ2B block = BAZ2B (human) inhibition; Q9UIF8; Potency, µM (top dose mostly 114 µM), for the others: at the highest dose activity change, negative = inhibition, hits mostly inhibitors; AID 504333; 4.4% of 360,000 active; AlphaScreen BAZ2B-H3K14Ac peptide displacement; also: % is scaled to controls: 0 for no effect and ±100 for the full control effect; nearly all actives have a fitted effect of over 60% in size
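Multi-concentration screen (max 110 uM) measuring displacement of acetylated histone H3 peptide from BAZ2B by AlphaScreen, using 50 nM protein, 50 nM peptide and 10 ug/mL streptavidin donor plus Ni-chelate acceptor beads.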
HP1b binding inh = HP1-beta chromodomain-methylated histone interaction inhibition; P83916; Potency, µM (doses to about 114 µM), for inactives: at the top dose activity change, negative = inhibition, actives largely listed as inhibitors; 0.56% of 390,000 active; AlphaScreen HP1-beta / biotin-H3K9me3 peptide binding; AID 540317; also: nearly all actives have a fitted effect of over 70% in size
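Compound inhibition of the preformed complex between 50 nM HP1-beta and 50 nM biotinylated H3K9me3 peptide was read by AlphaScreen. Buffer was PBS pH 7.4 with 0.01% Tween-20. Incubations ran 30 min at room temperature, with 10 ug/mL donor/acceptor beads.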
L3MBTL1 inh-1 = L3MBTL1 (human) inhibition | Q9Y468 | AlphaScreen L3MBTL1–H3K9me1 peptide binding | Potency, µM (doses to about 57.1 µM), for the others: at the top dose activity, negative = inhibition, usual class: inhibitors | 0.66% of 230,000 active | AID 485360; also: % is scaled to controls: 0 for no effect and ±100 for the full control effect; nearly all actives have a fitted effect of over 60% in size
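Displacement of a biotinylated histone H3(1-15) peptide monomethylated at Lys9 (75 nM) from L3MBTL1 (50 nM) was measured by AlphaScreen after a 30 min room-temperature compound incubation; cefsulodin titration served as intraplate control.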
JMJD2A Tudor = inhibitors of human JMJD2A Tudor domain. O75164. AlphaScreen JMJD2A-Tudor / H3K4me3 peptide binding. Potency, µM (series often up to 114 µM), for the others: at the top dose activity change, negative = inhibition, most hits filed as inhibitors. 4.4% of 390,000 active. AID 504339; also: % is scaled to controls: 0 for no effect and ±100 for the full control effect; nearly all actives have a fitted effect of over 50% in size
G9a block = blocks human histone lysine methyltransferase G9a; 8.8% of 350,000 active; Potency, µM (top dose mostly 102 µM), without a hit: top-dose activity, negative = inhibition, actives largely listed as inhibitors; Q96KQ7; G9a H3K9 monomethylation, AlphaScreen, 2 h; also: % is scaled to controls: 0 for no effect and ±100 for the full control effect; nearly all actives have a fitted effect of over 75% in size
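Using a bead-based AlphaScreen, monomethylated H3K9 product from 2 h room-temperature reactions (G9a 20 nM, peptide 500 nM, SAM 20 uM) was detected with 0.5 ug/mL rabbit anti-H3K9me1 antibody.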
L3MBTL1 inh-2 = validation of human L3MBTL1 methyl-lysine binding inhibitors; 91% of 500 active; L3MBTL1 methyl-lysine binding inhibition, biochemical qHTS; Potency, µM, actives largely listed as inhibitors; shares compounds with L3MBTL1 inh-1; also: nearly all actives have a fitted effect of over 70% in size
L3MBTL1 ctr = interferes with AlphaScreen signal in L3MBTL1 counterscreen. Potency, µM (highest dose often 57.1 µM), without a hit: at the highest dose activity change, negative = inhibition, actives largely listed as inhibitors. 500 tested, under 10 active. AlphaScreen counterscreen, signal inhibition. shares compounds with L3MBTL1 inh-1. AID 602224; also: 0% is about no effect
* hit, by the source's call; ? = inconclusive; . = no result shown; [ ] = another dose, or the depositor's remark. Hits are enriched below; roughly 11% of the tested compounds scored in any of these assays. Calls follow the shape of the dose curve; as a rule, active = well fitted curve in the direction sought with a large enough effect; inconclusive = small, poorly fitted or top-dose-only effect, or another doubt; inactive = no such curve, though single readings can be large; an effect the other way counts as inactive or inconclusive. Potency is read from the fitted curve at half-maximal effect.

SMILES	BAZ2B block	HP1b binding inh	L3MBTL1 inh-1	JMJD2A Tudor	G9a block	others
O=C(Cn1c(=O)n(Cc2ccco2)c(=O)c2c3c(sc21)CCCCC3)c1ccccc1	-35%	2%	35µM*	?	-3%[59 µM]	L3MBTL1 inh-2=3.8*;L3MBTL1 ctr=-24%
COCCNc1nnc(SCC(=O)N(C)c2c(N)n(Cc3ccccc3)c(=O)[nH]c2=O)s1	-1%	24%	11%	-10%	22µM*
Cc1nn(Cc2ccccc2)c2c1C(c1cccnc1)C(C#N)=C(N)O2 (configuration not stated)	0%	26%	.	-7%	50µM*
O=C(O)CNc1ccccc1C(=O)O	?	-1%	22µM*	56µM*	.	L3MBTL1 inh-2=3*;L3MBTL1 ctr=1%
COc1cccc(Cn2c(=O)n(-c3cccc(Cl)c3C)c(=O)c3c4c(sc32)CN(C(C)=O)CC4)c1	-33%	-5%	.	?	-5%[59 µM]
Cc1cc(/C=C2/C(=N)N3C(c4ccccc4)=CSC3=NC2=O)c(C)n1-c1ccccc1	4%	35%	-25%	-13%	50µM*
COC(=O)c1c(C)[nH]c(C(=O)C(C)OC(=O)C2CC(=O)N(CCc3ccccc3)C2)c1C (configuration not stated)	56µM*	16%	28µM*	-13%	-31%[2.33 µM]	L3MBTL1 inh-2=27*;L3MBTL1 ctr=5%
COc1ccc(S(=O)(=O)/N=C2/NC(=O)/C(=C/c3ccco3)S2)cc1	?	12%	35µM*	?	?	L3MBTL1 inh-2=19*;L3MBTL1 ctr=-1%
Cc1ccc(C2C(C#N)=C(N)Oc3nc(-c4ccccc4)[nH]c32)o1 (configuration not stated)	-33%	-12%	-8%	-33%	50µM*
CC(C)CSC1=NSC2=NC(=O)/C(=C\c3coc4ccccc4c3=O)C(=N)N12	79µM*	19%	.	-24%	79µM*
Cc1ccc(N=Nc2ccc(O)c3ncccc23)cc1	?	?	40µM*	?	?	L3MBTL1 inh-2=17*;L3MBTL1 ctr=?
Cc1cc(OCCN2CCOCC2)ccc1C(C)C	50µM*	?	.	14µM*	-51%[2.33 µM]
COC(=O)C1=C(C)N(Cc2ccccc2)C(=S)N[C@H]1CCc1ccccc1	-11%	.	.	.	7%[12.7 µM]
Cc1c(O)cc2c(c1O)C(=O)CC(c1ccc(O)cc1)O2 (configuration not stated)	56µM*	-6%	4µM*	?	?	L3MBTL1 inh-2=6.7*;L3MBTL1 ctr=7%
COC(=O)/C(C#N)=C/c1ccc(OC(=O)c2ccccn2)cc1	7.1µM*	44%	16µM*	8.9µM*	7.9µM*	L3MBTL1 inh-2=?;L3MBTL1 ctr=0%
CCc1nn(C)c(-c2n[nH]c(=S)n2N)c1Cl	?	15%	8%	35µM*	?
COC(=O)/C=C1\C(=O)N(c2nc3ccccc3s2)C(=S)N1c1ccc(F)cc1	8%	15%	.	-12%	71µM*
N=C1/C(=C\c2coc3ccc(O)cc3c2=O)C(=O)N=C2SC=CN12	?	-18%	?	-35%	.
COc1ccc(N2CCN(C(=O)c3cc4c(-c5ccc(Cl)cc5)nn(C)c4s3)CC2)cc1	10µM*	-1%	.	?	35µM*
CC1C=CCC2C(=O)N(c3ccccc3OC(=O)c3cccs3)C(=O)C12 (configuration not stated)	-16%	40%	0%	-14%	0%
O=c1n(Cc2ccc([N+](=O)[O-])cc2)c2ccccc2c2nc(-c3ccccc3)nn12	-22%	17%	.	-17%	5%[59 µM]
Cc1ccc(NC(=O)C2CCCN2S(=O)(=O)c2ccc3nc(-c4ccccc4)[nH]c3c2)cc1F (configuration not stated)	-36%	29%	.	?	-29%[59 µM]
O=C(O)c1ccc(/C=N/N2CCN(C3c4ccccc4-c4ccccc43)CC2)cc1	45µM*	-5%	.	-15%[11.4 µM]	.
CCOC(=O)CSc1ccc(S(=O)(=O)N(CC)CC)cc1[N+](=O)[O-]	-25%	6%	.	-35%	45µM*
O=C(O)c1ccc(N2C(=O)CC(N3CCN(c4cccc(Cl)c4)CC3)C2=O)cc1 (configuration not stated)	5%	54%	7%[2.29 µM]	-9%	11%[0.501 µM]
SMILES	BAZ2B block	HP1b binding inh	L3MBTL1 inh-1	JMJD2A Tudor	G9a block	others
CC(=O)c1cccc(CN2CCC(CO)(CCCc3ccccc3)CC2)c1	-2%	40%	?	-13%	.
CC(C)NC(=O)NC(=O)CN1c2cccc3cccc(c23)S1(=O)=O	-2%	43%	.	2%	32µM*
Cc1nc(-c2ccc(S(=O)(=O)Nc3cc(Cl)ccc3C)cc2)co1	-17%	30%[57 µM]	.	-12%	0%[59 µM]
O=C(CSc1nc(-c2ccccc2)nc2ccc(F)cc12)Nc1ccc(C(=O)O)cc1	50µM*	11%	40µM*	35µM*	45µM*	L3MBTL1 inh-2=?;L3MBTL1 ctr=?
Cc1ccc(/C=N\NC(=O)Cc2cccn2C)o1	.	8%	.	-3%[57.1 µM]	28µM*
N#CCc1ccc(NC(=O)/C=C/c2ccc([N+](=O)[O-])o2)cc1	?	17%	4µM*	?	71µM*	L3MBTL1 inh-2=27*;L3MBTL1 ctr=11%
Cc1nc2c(-c3ccccc3)c(C)nn2c(C)c1CCC(=O)NCc1ccc(F)cc1	1%	38%	.	6%	0%[59 µM]
Cc1coc2cc3oc(=O)c(CCC(=O)N4CCCCC4)c(C)c3cc12	-3%	50%	.	-14%	0%[59 µM]
COc1ccccc1CCNC(=O)c1ccc2c(c1)c(C)c(C)n2C	?	?	.	?	-33%[59 µM]
O=C(O)CCc1ccc(-c2cccs2)n1CCC(=O)O	?	28%	4µM*	-29%	20µM*	L3MBTL1 inh-2=17*;L3MBTL1 ctr=-21%
COc1ccccc1/C=N/NC(=O)c1ccc(NC(=O)c2cccc([N+](=O)[O-])c2)cc1	8%	.	?	.	-37%
Cc1ccc(NC(=O)CN2C(=O)S/C(=C/c3ccc(-c4cccc(C(=O)O)c4)o3)C2=O)cc1	16µM*	?	35µM*	45µM*	.	L3MBTL1 inh-2=27*;L3MBTL1 ctr=2%
O=C(Cn1c2[n+](c3ccc(C(F)(F)F)cc31)CCCCC2)Nc1ccc(Br)cc1	?	38%	.	-4%	35µM*
O=C(NC(NNc1ccc([N+](=O)[O-])cc1)(C(F)(F)F)C(F)(F)F)c1ccccc1Cl	?	-23%	-1%	?	?
COc1ccccc1C1C=C(c2ccc(Cl)cc2)Nc2nc(N3C(=O)CCC3=O)nn21 (configuration not stated)	.	17%	0%	45µM*	?
Cc1ccc(CCNC(=O)c2sc3ncccc3c2-n2c(C)ccc2C)cc1	3%	12%[57 µM]	.	-24%	-3%[59 µM]
